# Bioassay records as filed in PubChem BioAssay.
# The list is not random: actives were taken first. Their share in the collection is about 15%.
# HCV inhibitor: qHTS Assay for Inhibitors of Hepatitis C Virus (HCV); Huh7.5.1 HCVcc-Cre infection, luciferase reporter, 44 h; Potency, µM (highest dose often 41.8 µM), inactives show at the top dose activity change, negative = inhibition, most hits filed as inhibitors; hit rate 3.4% among 340,000; AID 651820, 2012; note: potency is the fitted concentration of half-maximal effect; % is set by controls: 0 for no effect and ±100 for the full control effect
#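 Reporter virus HCVcc-Cre (~0.5 moi) infects cells exposed to compound; seeding density 1,000 cells/well with 4 h settling beforehand. Luminescence, 15 sec read, taken 44 h post-infection following a 15 min RT substrate incubation.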
# Pf growth 96h: Primary qHTS for delayed death inhibitors of the malarial parasite plastid, 96 hour incubation | P. falciparum luciferase reporter growth, 96 h | Potency, µM (doses to about 28.7 µM), inactives show at the highest dose activity change, negative = inhibition, hits mostly inhibitors | hit rate 6.9% among 320,000 | AID 504834, 2011; note: potency is the fitted concentration of half-maximal effect; % is set by controls: 0 for no effect and ±100 for the full control effect
#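 Cell-based qHTS: luciferase-tagged P. falciparum in erythrocytes (2% hematocrit, 0.05% parasitemia final) incubated with compounds for 96 hours, 37 C, 5% CO2; luciferase detection reagent then added and luminescence measured.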
# Pf growth 48h: Primary qHTS for delayed death inhibitors of the malarial parasite plastid, 48 hour incubation. P. falciparum luciferase growth in erythrocytes, 48 h. Potency, µM (titrated, usually from 28.7 µM), for inactives: top-dose activity change, negative = inhibition, most hits filed as inhibitors. hit rate 5.9% among 310,000; note: potency is the fitted concentration of half-maximal effect; % is set by controls: 0 for no effect and ±100 for the full control effect
#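 Erythrocytes infected with P. falciparum carrying an integrated firefly luciferase reporter (2% hematocrit, 0.1% parasitemia final) were exposed to compounds in RPMI 1640 with 0.5% Albumax at 37 C, 5% CO2. Growth inhibition was scored as reduced luminescence.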
# SARS PLP yeast: qHTS of Yeast-based Assay for SARS-CoV PLP | S. cerevisiae expressing SARS-CoV PLpro, growth rescue | Potency, µM (highest dose often 32.9 µM), inactives show top-dose activity, positive = growth rescue, most hits filed as activators | hit rate 0.19% among 330,000 | AID 485353, 2010; calls by dose curve; note: potency is the fitted concentration of half-maximal effect; 0% is about no effect; nearly all actives have a fitted effect of over 55% in size
# Sm TGR inh: qHTS Assay for the Inhibitors of Schistosoma Mansoni Peroxiredoxins. purified TGR, DTNB reduction, TNB absorbance 405 nm. Schistosoma mansoni thioredoxin glutathione reductase (TGR), Q962Y6. Potency, µM (doses to about 114 µM), for the others: top-dose activity change, negative = inhibition, most hits filed as inhibitors. hit rate 3% among 360,000; note: potency is the fitted concentration of half-maximal effect; % is set by controls: 0 for no effect and ±100 for the full control effect; nearly all actives have a fitted effect of over 60% in size
#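 First, TGR (20 nM dispensed) and NADPH were mixed with compound. Second, a 15 min room-temperature incubation followed. Third, further NADPH and then DTNB were added to start the reaction. Finally, TNB absorbance was monitored kinetically.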
# HCMV antiviral: qHTS Assay for inhibitors of the human cytomegalovirus (HCMV); HFF cells, HCMV-luciferase reporter, 72 h; hits give low values; activity change, negative = inhibition, % at 57.5 µM; hit rate 4.5% among 410,000; AID 1259415, 2018; in the data active = activity change below about -60%; inconclusive = no clear call, values can overlap the other calls; inactive = above about -39%; note: % is set by controls: 0 for no effect and ±100 for the full control effect
#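 Human foreskin fibroblasts infected with luciferase-reporter HCMV at MOI 1 PFU/cell, compounds at two doses. Luciferase measured 72 h post infection; normalized to buffer-only basal and Salinomycin (10uM) controls.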
# * marks the source's active call; other numbers are inactive results; ? = inconclusive; / = not tested or not shown. Unless noted, calls come from the whole dose curve; as a rule, active = well fitted curve in the direction sought with a large enough effect; inconclusive = small, poorly fitted or top-dose-only effect, or another doubt; inactive = no such curve, though single readings can be large; an effect the other way counts as inactive or inconclusive.
SMILES,HCV inhibitor,Pf growth 96h,Pf growth 48h,SARS PLP yeast,Sm TGR inh,HCMV antiviral
Cc1ccc(NC(=O)c2cccc3c2C(=O)N(C2CCCCC2)C3)cc1,-20.0%,11.7µM*,5.2%,?,2.7%,22.1
CC(=O)c1ccc(NC(=O)CN2CCOCC2)cc1,-5.3%,13.1µM*,17.1%,1.7%,9.4%,26.3
COc1ccc(NC(=O)C(C/C=C(/C)Cl)C(C)=O)cc1 (configuration not stated),8.3%,-28.7%,?,18.1%,1.1%,1.7
Cc1cc(Br)ccc1NC(=S)NCCc1ccccc1,-3.4%,11.7µM*,-31.9%,-16.0%,-5.1%,-66.2*
Cc1cc(C(=O)Cn2ncc(Cl)c(Cl)c2=O)c(C)n1CC(F)(F)F,?,?,5.0%,-42.5%,44.7µM*,-99.6*
Nc1nc(-c2ccccn2)nc(N)c1Cc1c(F)cccc1Cl,5.01µM*,?,11.7µM*,?,18.3%,-96.3*
Cc1cccc(N(CC(=O)NCCSc2ccccn2)S(=O)(=O)c2ccccc2)c1,?,?,?,-2.8%,-11.7%,-17.2
C[C@H]1C[C@@H]2[C@H]3CCC4=CC(=O)C=C[C@@]4(C)[C@@]3(Cl)[C@@H](O)C[C@]2(C)[C@]1(OC(=O)c1ccco1)C(=O)CCl,/,2.03µM*,4.55µM*,/,/,/
CCOC(=O)N1CCN(C(=O)Nc2cccc3ccccc23)CC1,-7.5%,?,40.1%,-1.8%,40.0%,-3.1
O=C(NC(=S)Nc1ccc(N2CCOCC2)cc1)c1cncc(Br)c1,9.4%,1.7%,-2.3%,-8.3%,12.6µM*,-31.8
O=C(Nc1ccc(N2CCOCC2)cc1)c1cnsn1,8.7%,-0.2%,-13.7%,-5.9%,5.6%,-73.4*
CCCNC(=O)c1ccccc1NS(=O)(=O)c1ccc2c(c1)OCCO2,2.1%,-15.9%,9.28µM*,12.8%,1.9%,60.2
Cc1nc2sccc2c(=O)n1N,10.4%,-9.9%,11.9%,3.9%,-0.9%,-13.2
CC(C)c1ccc(NC(=S)NNC(=O)c2cccnc2)cc1,-2.7%,41.2%,30.4%,0.9%,/,?
Cc1ccc([C@H]2C[C@H](n3cc(C4CC4)nn3)[C@@H](O)CN2C(=O)C2CCCCC2)cc1,/,/,/,/,/,-27.8
CC#CCc1cc2ccccc2c(=O)o1,8.7%,?,35.3%,9.5%,3.98µM*,7.3
CCOC(=O)C1=C(C)N(c2ccc(OC)cc2)C(=O)/C1=C\c1cccs1,12.6µM*,23.2%,-4.5%,-12.8%,-10.3%,-61.7*
O=[N+]([O-])c1cccc(N=Nc2ccc(O)cc2O)c1,1.78µM*,/,/,/,/,-79.7*
COCCNC(=S)NN=C1CCCCCC1,-9.2%,3.4%,?,1.6%,-16.5%,-115.1*
Cc1ccc(N2CC(C(=O)N3CCOCC3)CC2=O)cc1Cl (configuration not stated),-13.8%,-1.4%,0.0%,1.0%,-9.9%,-10.5
O=S(=O)(c1ccc(SCc2c(F)cccc2Cl)nc1)N1CCCC1,/,/,/,/,/,-20.7
CC(C)(C)NC(=O)C(c1ccc(F)cc1)N(Cc1ccco1)C(=O)Cn1nnc(-c2cccs2)n1 (configuration not stated),?,?,5.86µM*,7.3%,-1.9%,42.1
CN1CCN(c2nc3c(c(=O)[nH]c(=O)n3C)n2Cc2ccc(Cl)cc2)CC1,5.8%,?,?,1.0%,-2.5%,-21.0
Cn1nnnc1Sc1ncnc2scc(-c3cccc(S(C)(=O)=O)c3)c12,/,?,10.4µM*,-5.4%,?,-5.1
CCCCNC(=O)c1ccccc1NS(=O)(=O)c1ccc2c(c1)OCCO2,13.2%,/,?,21.1%,-3.6%,-3.6
SMILES,HCV inhibitor,Pf growth 96h,Pf growth 48h,SARS PLP yeast,Sm TGR inh,HCMV antiviral
CCCCc1ccc(N2C(=NC(=O)C3CCCO3)SC3CS(=O)(=O)CC32)cc1 (configuration not stated),29.9%,10.1%,25.7%,?,3.9%,-22.1
O=C(Nc1ccc(Cl)cc1)c1cccc(S(=O)(=O)Nc2ccccn2)c1,/,13.1µM*,12.1%,-2.9%,-18.5%,?
CN1CCN(c2nc3c(c(=O)n(C)c(=O)n3C)n2Cc2ccc(Cl)cc2)CC1,2.4%,0.117µM*,-29.1%,1.4%,0.0%,-10.8
O=C(N=Nc1c(O)n(Cc2ccccc2)c2ccccc12)c1ccc(O)cc1,?,11.7µM*,?,-21.5%,-7.7%,33.7
CC(OC(=O)C1=COCCO1)C(=O)NC1CCCCC1 (configuration not stated),/,/,/,/,/,-25.8
CCOc1ccc(C(C)NC(=O)c2ccccc2OCc2c(C)noc2C)cc1OCC (configuration not stated),/,6.57µM*,?,-1.7%,-4.0%,30.5
COc1ccc(-c2nnc(SCC(=O)NC3CCCc4ccccc43)n2N)cc1 (configuration not stated),9.4%,1.9%,-6.9%,-0.2%,4.8%,11.6
CCOC(=O)[C@]12CCCC=C1N(Cc1ccccc1)C(=O)[C@H](CC(=O)NCc1ccc(C)o1)C2,/,/,/,/,/,-4.9
CC1=C(C(N)=O)C(c2cccs2)n2ncnc2N1 (configuration not stated),0.2%,73.1%,?,-3.7%,-21.5%,0.3
O=C(O)c1cccnc1C(=O)O,0.708µM*,5.6%,36.2%,-3.4%,1.2%,/
COc1ccc(C(=O)Nc2ccccc2)cc1NC(=O)c1ccc([N+](=O)[O-])cc1,?,?,1.3%,-3.1%,2.1%,-15.9
COc1ccc(-c2cc(C(=O)N3CCN(S(=O)(=O)c4ccc(C)cc4)CC3)[nH]n2)cc1,3.0%,28.2%,?,3.0%,-6.2%,-34.9
CCOc1ccc(S(=O)(=O)N2CCOCC2)cc1NC(=O)CSCc1ccc(C)cc1,?,?,9.28µM*,10.7%,-13.1%,-15.0
Cc1ccc(C(=O)Nc2ncc([N+](=O)[O-])s2)cc1,?,359.9%,-26.2%,-24.0%,-26.0%,-69.9*
C=CCN1[C@@H](Cc2ccccc2)COCCS1(=O)=O,7.9%,/,/,/,/,-32.3
Cc1csc(SCC(=O)NCc2ccccc2Cl)n1,-12.7%,?,20.8%,1.1%,-5.8%,37.9
CC(C)c1nc(CNC(=O)C2CCC(=O)N(CCc3ccc(Cl)cc3)C2)no1 (configuration not stated),-21.0%,?,-26.1%,-4.1%,-6.9%,57.6
COc1ccc(C(=O)Nc2ccc(N3CCN(C(=O)c4cccs4)CC3)cc2)cc1Br,-17.7%,9.28µM*,?,3.4%,-10.2%,-34.6
